Compound activity deposited in PubChem BioAssay by Broad Institute.
Most compounds without a hit are left out; they make up all but 6.7% or so of the library.
Pf Dd2 inh: inhibitors of Plasmodium falciparum Dd2 growth. P. falciparum Dd2 growth, SYBR Green, 72 h; stronger effect = lower value. activity change, % at 10 µM. 94,000 compounds, 2.3% hits; in the data active = activity change below about -80%
T cruzi growth-1: T. cruzi proliferation inhibition | 77,000 compounds, 5.9% hits | T. cruzi beta-gal in NIH3T3, GalScreen luminescence, 90 h | inhibition, % at 8.34 µM;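 active = mean inhibition above about 93%, with at least 55% of replicates each passing it, limit read from the data, passing the limit was not always enough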
C diff HTS: blocks growth of Clostridium difficile. Clostridium difficile clinical isolate growth, OD600, 24 h; stronger effect = lower value. 86,000 compounds, 0.25% hits. growth activity, negative = inhibition, % at 16 µg/mL (by protocol);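 active = mean growth activity at or below -80% and every replicate also at or below -80%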
T cruzi growth-2: Trypanosoma cruzi proliferation inhibition | AID 651739 | inhibition, % at 8.35 µM | T. cruzi beta-gal in NIH3T3, GalScreen luminescence, 90 h | shares compounds with T cruzi growth-1 | 5,600 compounds, 72% hits;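 active = mean replicate inhibition above about 95% and at least 55% of replicates individually reaching it, limit read from the data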
T cruzi growth-3: inhibitors of T. cruzi proliferation; shares compounds with T cruzi growth-1; T. cruzi beta-gal in NIH3T3, GalScreen luminescence, 90 h; inhibition, % at 2.09 µM; 5,600 compounds, 21% hits;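 active = mean inhibition above about 95%, with at least 55% of replicates also reaching it, limit read from the data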
3T3 cytotox: NIH/3T3 (mouse) viability loss; shares compounds with T cruzi growth-1; NIH/3T3 viability, CellTiter-Glo ATP luminescence, 90 h; cytotoxicity (signal decrease), % at 8.35 µM; 5,600 compounds, 14% hits;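 active = mean signal decrease across replicates above about 35% based on untreated-well scatter, with enough replicates individually passing, limit read from the data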
NIH3T3 tox 2: cytotoxicity in mouse NIH/3T3 fibroblasts; NIH/3T3 viability, CellTiter-Glo ATP luminescence, 90 h; 5,600 compounds, 56% hits; inhibition, % at 24.9 µM; shares compounds with T cruzi growth-1;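 active = mean loss of cell viability signal at or above a set limit, and enough replicates individually reaching it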
A number is an active result.

For O=C(C[C@@H]1C=C[C@@H](NC(=O)c2ccc3c(c2)OCO3)[C@@H](CO)O1)NCc1ccc(Cl)cc1 the results were Pf Dd2 inh inactive, T cruzi growth-1 inactive and C diff HTS inactive.
COCC#Cc1ccc(CC[C@H]2O[C@H]3CC[C@@H](CO)O[C@H]3C[C@@H]2n2cc(C(C)(C)O)nn2)cc1 was read as Pf Dd2 inh inactive and C diff HTS inactive.
C[C@H](CO)N1C[C@H](C)[C@@H](CN(C)Cc2ccc(Oc3ccccc3)cc2)Oc2c(NC(=O)NC3CCCCC3)cccc2C1=O was read as Pf Dd2 inh inactive, T cruzi growth-1 inconclusive, C diff HTS inactive, T cruzi growth-2 108, T cruzi growth-3 inactive, 3T3 cytotox inactive and NIH3T3 tox 2 106.
C[C@H](CO)N1C[C@H](C)[C@H](CN(C)C(=O)Nc2ccc(C(F)(F)F)cc2)OCCCC[C@H](C)Oc2ccc(NC(=O)NC3CCCCC3)cc2C1=O was read as Pf Dd2 inh inactive, T cruzi growth-1 122, C diff HTS inactive, T cruzi growth-2 inconclusive, T cruzi growth-3 106, 3T3 cytotox inactive and NIH3T3 tox 2 inactive.
Screening O=C(NC[C@H]1[C@H](c2ccccc2)[C@H](CO)N1CC1CCCC1)c1ccncc1 returned Pf Dd2 inh inactive, T cruzi growth-1 inactive and C diff HTS inactive.
`C[C@@H]1CN([C@@H](C)CO)S(=O)(=O)c2ccc(C#Cc3ccc(F)cc3)cc2O[C@H]1CN(C)C` gave Pf Dd2 inh inactive, T cruzi growth-1 inactive and C diff HTS inactive.
C[C@@H]1CN([C@H](C)CO)C(=O)Cc2cc(N(C)C)ccc2O[C@H]1CN(C)Cc1ccc(Cl)c(Cl)c1 was read as Pf Dd2 inh inactive and T cruzi growth-1 inactive.
`C[C@H]1CN([C@@H](C)CO)C(=O)c2cc(NS(=O)(=O)c3ccc(F)cc3)ccc2O[C@H]1CN(C)Cc1ccc(Cl)c(Cl)c1` gave Pf Dd2 inh inactive, T cruzi growth-1 inactive and C diff HTS inactive.
Screening C[C@@H]1CN([C@H](C)CO)C(=O)c2cc(NC(=O)NC3CCCCC3)ccc2O[C@@H](C)CCCCO[C@H]1CN(C)C(=O)Nc1ccc2c(c1)OCO2 returned Pf Dd2 inh inactive, T cruzi growth-1 inactive and C diff HTS inactive.
C[C@H]1CCCCO[C@H](CN(C)C(=O)Nc2cccc3ccccc23)[C@@H](C)CN([C@@H](C)CO)C(=O)c2cc(NC(=O)NC3CCCCC3)ccc2O1 was read as Pf Dd2 inh inactive, T cruzi growth-1 99, C diff HTS inactive, T cruzi growth-2 108, T cruzi growth-3 112, 3T3 cytotox inactive and NIH3T3 tox 2 inactive.
COc1cccc(C#Cc2ccc([C@H]3[C@H](C#N)N(C(=O)C4CCC4)[C@H]3CO)cc2)c1 was read as Pf Dd2 inh inactive, T cruzi growth-1 97, C diff HTS inactive, T cruzi growth-2 96, T cruzi growth-3 inactive, 3T3 cytotox inactive and NIH3T3 tox 2 63.
COc1ccc(NC(=O)Nc2cccc3c2O[C@@H](CN(C)C(=O)Nc2c(C)noc2C)[C@H](C)CN([C@@H](C)CO)C3=O)cc1 was read as Pf Dd2 inh inactive, T cruzi growth-1 inactive and C diff HTS inactive.
Screening CO[C@@H]1CN(C)C(=O)c2ccc(NC(=O)Nc3ccc(C(F)(F)F)cc3)cc2OC[C@H](C)NC[C@@H]1C returned Pf Dd2 inh inactive and T cruzi growth-1 inactive.
Cc1noc(C)c1NC(=O)Nc1ccc2c(c1)CC(=O)N([C@@H](C)CO)C[C@H](C)[C@@H](CN(C)Cc1ccc(C(=O)Nc3ccccc3N)cc1)O2 was read as Pf Dd2 inh inactive and C diff HTS inactive.
COC(=O)C[C@H]1C=C[C@@H](NS(=O)(=O)c2ccccc2F)[C@H](CO)O1 was read as Pf Dd2 inh inactive and T cruzi growth-1 inactive.
`COc1ccc(NC(=O)Nc2ccc3c(c2)C(=O)N([C@H](C)CO)C[C@H](C)[C@H](CN(C)C(=O)Nc2ccc4c(c2)OCO4)OCCCC[C@H](C)O3)cc1` gave Pf Dd2 inh inactive, T cruzi growth-1 inconclusive, C diff HTS inactive, T cruzi growth-2 111, T cruzi growth-3 inactive, 3T3 cytotox inactive and NIH3T3 tox 2 inactive.
